# From PubChem BioAssay AID624134 (Broad Institute, 2012)
# Screen size: about 1,600 compounds; about 1,100 (69%) were called active. So high a share suggests a set chosen from earlier hits. A selection follows. Measured potencies and affinities stand elsewhere. Records with an inconclusive call do not appear.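 Rule for the calls: active = signal drop with fitted half-maximal concentration no higher than twice the top valid tested concentration; inconclusive = flat curve with 30 to 70% signal loss, or poor fit; inactive = the rest, including signal rises and flat curves within 30%.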
# Test: loss of viability in HepG2 cells – cell-based, CellTiter-Glo, cherry-picked, cytotoxicity control for Shn3 inhibitor project, dose response (AID 624134);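 note: 0% = median of neutral control wells and -100% = median of positive control wells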
# Conditions: CellTiter-Glo ATP luminescence, 48 h; series mostly up to 35 µM; activity change, negative = cytotoxicity: at the top concentration
row,Structure (SMILES),"activity change, negative = cytotoxicity"
1,CCOC(=O)C1CCCN(S(=O)(=O)c2ccc(S(=O)(=O)N3CCCC3)cc2)C1 (configuration not stated),-6.66% (inactive)
2,CN(CC(=O)NCc1ccc2c(c1)OCO2)S(=O)(=O)c1ccc(Br)s1,11.1% (inactive)
3,Cc1cccc(CCN2C(N(C)C)=NC[C@@H]2CC(C)C)c1,-11.9% (inactive)
4,O=C1C=C(N2CCOCC2)c2ccccc2C1=O,-0.716% (inactive)
5,COc1cc(OC)c(OC)cc1/C=C1\CC(C)C/C(=C\c2cc(OC)c(OC)cc2OC)C1=O (configuration not stated),9.81% (inactive)
6,Cc1ccc(C)c(S(=O)(=O)Nc2ccc(-n3cnnn3)cc2)c1,-0.783% (inactive)
7,CC1(Cc2ccc(OC(F)(F)F)cc2)C(=O)Nc2c(Cl)ccc(Cl)c21 (configuration not stated),-0.472% (inactive)
8,Cc1nn(Cc2noc(C(=O)NC3CCC(C)CC3)n2)c(C)c1Br (configuration not stated),-0.596% (inactive)
9,Cc1nn(Cc2c(Cl)cccc2Cl)c(C)c1NC(=O)c1cn(-c2ccccc2)nc1-c1ccccc1,-1.4% (inactive)
10,CCOC(=O)CC1CCCCN1C(=O)c1cc(COc2cccc3cnccc23)on1 (configuration not stated),-18.8% (inactive)
11,CCCOc1ccc2oc(=O)c3c(c2c1)CCCN3C(=O)CN1CCN(c2ncccn2)CC1,-4.39% (inactive)
12,OC(c1ccccc1)C(O)C(c1ccccc1)N1CCCCC1 (configuration not stated),-8.45% (inactive)
13,OCCCNc1cc(-c2ccnc(Nc3cccc(Cl)c3)n2)ccn1,-19% (inactive)
14,OCCCNc1nccc(-c2cc(Nc3cccc(Cl)c3)ncn2)n1,-12% (inactive)
15,COc1ccc(OC)c(C(c2nnnn2Cc2ccccc2)N2CCN(C3CCCCC3)CC2)c1 (configuration not stated),-9.05% (inactive)
16,O=S(=O)(c1ccc(Cl)cc1)n1ccc2cccnc21,0.483% (inactive)
17,Cc1sc2ncnc(N3CCN(S(=O)(=O)c4ccccc4)CC3)c2c1C,-22.3% (inactive)
18,O=C(CN1C(=O)C2CCCCC2C1=O)NC1CCCc2ccccc21 (configuration not stated),-0.197% (inactive)
19,CCc1ccc(-n2c(O)c(C=NCCN(CC)CC)c(=O)[nH]c2=O)cc1,-6.43% (inactive)
20,CC(C)c1nnc(NC(=O)c2nc(S(=O)(=O)Cc3ccccc3)ncc2Cl)s1,-6.87% (inactive)
21,O=C1CC(c2ccccc2)CC(O)=C1C=Nc1cccc(Cl)c1 (configuration not stated),-7.86% (inactive)
22,CC(=O)N1CCN(C(=O)CCc2cc(C(C)(C)C)c(O)c(C(C)(C)C)c2)CC1,-8.85% (inactive)
23,COC(=O)[C@@]12CCCCN1[C@H](c1ccc(SC3CCCCC3)c(OC)c1)[C@@H]1C(=O)N(C)C(=O)[C@@H]12,-9.78% (inactive)

row,Structure (SMILES),"activity change, negative = cytotoxicity"
1,CCSc1nnc(NC(=O)c2nc(S(=O)(=O)Cc3ccc(F)cc3)ncc2Cl)s1,-8.21% (inactive)
2,CSc1nnc(NC(=O)c2nc(S(=O)(=O)Cc3cccc(C)c3)ncc2Cl)s1,-2.96% (inactive)
3,Cc1ccc(CS(=O)(=O)c2ncc(Cl)c(C(=O)Nc3nnc(C(C)C)s3)n2)cc1,-10.4% (inactive)
4,CC(C)(C)[C@@H]1COC(=O)[C@@H](NC(=O)OCC2c3ccccc3-c3ccccc32)C/C=C\C[C@@H](CC(=O)NCCO)C(=O)N1,-18.4% (inactive)
5,C[C@H]1COC(=O)[C@H](NC(=O)OCC2c3ccccc3-c3ccccc32)C/C=C\C[C@H](CC(=O)N(CCO)Cc2ccccc2)C(=O)N1,-2.09% (inactive)
6,O=C(CN1C(=O)c2ccccc2S1(=O)=O)c1ccc2c(c1)OCCCO2,4.26% (inactive)
7,COC(=O)[C@@]12CCCN1[C@H](c1ccc(-c3ccc(OC)cc3)cc1)[C@@H]1C(=O)N(C)C(=O)[C@@H]12,-1.78% (inactive)
8,O=C1/C(=C/c2ccccn2)SC(=S)N1Nc1ncc(C(F)(F)F)cc1Cl,-1.16% (inactive)
9,COc1cc(NC(=O)COc2cccc3c2OC(C)(C)C3)cc(OC)c1OC,-10.7% (inactive)
10,CCOC(=O)c1c(C)[nH]c(C(=O)COC(=O)[C@H](C)N2C(=O)C3CCCCC3C2=O)c1C (some centres not stated),-1.04% (inactive)
11,CCOc1ccc(NS(=O)(=O)c2cc(C(=O)NCCN3CCOCC3)ccc2C)cc1,-2.87% (inactive)
12,Cc1c(C(=O)N(Cc2cccc(Br)c2)C2CCS(=O)(=O)C2)oc2ccccc12 (configuration not stated),-1.47% (inactive)
13,CC1CCN(C(=O)c2ccc(N3C(=O)C4CCC(C)CC4C3=O)cc2)CC1 (configuration not stated),3.34% (inactive)
14,Cc1c(CCOC(=O)CC23CC4CC(CC(C4)C2)C3)sc[n+]1CC(=O)c1ccc(Br)cc1,-13.8% (inactive)
15,COc1ccccc1-n1cc([C@@H]2C[C@H]3CN(c4ccccc4)C(=O)[C@]34CCCN24)cn1,-18.9% (inactive)
16,O=C(NNc1ccccc1)C(=O)NNS(=O)(=O)c1ccc(CCCl)cc1,-6.66% (inactive)
17,O=C(CN1C(=O)c2ccccc2S1(=O)=O)c1ccc(Cl)cc1Cl,-5.75% (inactive)
18,NC(=O)NC(CC(=O)NCCc1ccccn1)c1ccccc1Cl (configuration not stated),-2.86% (inactive)
19,CC1(C)CC(=O)c2c(nc(SCC(=O)Nc3nsc(-c4ccccc4)n3)c(C#N)c2-c2ccccc2)C1,-5.76% (inactive)
20,CNS(=O)(=O)c1cccc(C(=O)OCc2cc(C(C)=O)ccc2OC)c1,0.463% (inactive)
21,CCN1C(=O)[C@H]2[C@@H](c3ccc(-c4ccc(OC)cc4)cc3)N3CCC[C@@]3(C(=O)OC)[C@H]2C1=O,-3.76% (inactive)
22,Cc1ccc(S(=O)(=O)CCC(=O)OCC(=O)Nc2cc(S(=O)(=O)N3CCOCC3)ccc2C)cc1,3.15% (inactive)
23,CNC(=O)c1nnsc1S(=O)c1ccc(Cl)cc1 (configuration not stated),-3.14% [at 16 µM] (inactive)

row,Structure (SMILES),"activity change, negative = cytotoxicity"
1,COCCn1c(SCC(=O)/C=C2\N(C)c3ccccc3C2(C)C)nnc1-c1ccncc1,-22% (inactive)
2,O=C1NCCOC(=O)[C@@H](Cc2ccc(F)cc2)CC/C=C/C[C@@H]1CC(=O)N(CCO)Cc1ccccc1,-6.06% (inactive)
3,COc1c(CC=C(C)C)cc(C2CC(=O)c3c(O)cc(O)cc3O2)cc1CC=C(C)C (configuration not stated),-9.16% (inactive)
4,Cc1cc(=O)oc2c3c(cc(OCC(=O)Nc4ccc(CCO)cc4)c12)OC(C)(C)CC3,-4.82% (inactive)
5,O=C(Nc1cc(F)ccc1F)N1CCN(c2ccnc3cc(Cl)ccc23)CC1,-17% (inactive)
6,COc1ccccc1-n1ccnc(SCC(=O)NCc2ccccc2Cl)c1=O,-8.69% (inactive)
7,Cc1ccc(S(=O)(=O)NCCc2cc3ccc(C)cc3[nH]c2=O)cc1,-9.09% (inactive)
8,CC[C@H](C)C(=O)O[C@H]1C[C@@H](C)C=C2C=C[C@H](C)[C@H](CC[C@@H]3C[C@@H](O)CC(=O)O3)[C@H]21,-15.4% (inactive)
9,COc1ccc(S(=O)(=O)N2CCN(c3cc(-c4ccccc4)nc4ncnn34)CC2)cc1,5.43% (inactive)
10,O=C(CSc1ccccn1)Nc1nonc1[N+](=O)[O-],-17.3% (inactive)
11,C=CCC[C@H](Cc1ccc(F)cc1)C(=O)OC[C@H](Cc1c[nH]c2ccccc12)NC(=O)[C@H](CC=C)CC(=O)N(CCO)Cc1ccccc1,-9.68% (inactive)
12,C=CC[C@H](CC(=O)N(CCO)Cc1ccccc1)C(=O)NC[C@H](OC(=O)[C@@H](CC=C)Cc1ccc(F)cc1)c1ccccc1,-4.46% (inactive)
13,C=CCOc1nc2c(c(=O)n(C)c(=O)n2C)n1Cc1ccc(Cl)cc1Cl,-2.85% (inactive)
14,O=C(COC(=O)/C=C/c1ccc(OC(F)F)cc1)Nc1ccc2[nH]c(=O)[nH]c2c1,4.55% (inactive)
15,C[C@]12CC[C@H](O)CC1=CCC1C2CC[C@@]2(C)C1CCC21OCCO1 (some centres not stated),-14.2% (inactive)
16,Cc1csc(=O)n1CC(=O)OCC(=O)c1c(N)n(C)c(=O)n(C)c1=O,-7.39% (inactive)
17,CS(=O)(=O)c1nc(-c2ccc(Br)cc2)cc(-c2ccccc2)c1C#N,-44% (inactive)
18,Cc1ccc2c(c1)c(C1=c3ccccc3=NC1=O)c(O)n2C,-17.2% (inactive)
19,CCCCN1CC(COCc2ccccc2)Oc2cccc(Oc3ccc(C)cc3)c2S1(=O)=O (configuration not stated),-11.8% (inactive)
20,COc1ccc2c(c1OC)C(=O)N1c3ccccc3C(=O)N(c3ccccc3F)C21 (configuration not stated),-5.72% (inactive)
21,CC1CN(C(=O)CCc2cc(C(C)(C)C)c(O)c(C(C)(C)C)c2)CC(C)O1 (configuration not stated),-3.37% (inactive)
22,CCOc1ccc(Cn2nnc(C(=O)Nc3cc(OC)cc(OC)c3)c2N)cc1,-16.3% (inactive)
23,Cc1onc(-c2c(Cl)cccc2Cl)c1C(=O)N[C@@H]1C(=O)N2[C@@H]1SC(C)(C)[C@@H]2C(=O)O,2.2% (inactive)

row,Structure (SMILES),"activity change, negative = cytotoxicity"
1,Cc1onc(-c2ccccc2Cl)c1C(=O)N(C)C1CCCCC1,-13.7% (inactive)
2,COc1ccc(NC(=O)CCOc2cc(C)ccc2C)cc1S(=O)(=O)N1CCCCC1,-20.7% (inactive)
3,COCc1c(C(=O)Nc2cccc(S(=O)(=O)N3CCCCC3)c2)oc2ccccc12,-16.8% (inactive)
4,O=C(CSc1nnc(-c2ccc(Cl)cc2Cl)n1C1CCCCC1)N1CCCC1,-3.6% (inactive)
5,COC(=O)c1cn(NC(=O)c2cc([N+](=O)[O-])ccc2F)c(=O)c2ccccc12,-7.42% (inactive)
6,CCCCN1C2=NCCCN2c2cc(C)c(C)cc21,-12.8% (inactive)
7,CCN(CC)C(=O)[C@H]1C[C@H](CC(=O)NC/C=C(\C)CCC=C(C)C)C(=O)N2CCc3c([nH]c4cc(CCC(=O)N(C)C)ccc34)[C@]12C,1.03% (inactive)
8,COCCN1Cc2cccc(C(=O)Nc3ccc4c(c3)OCCO4)c2C1=O,-11.9% (inactive)
9,COc1ccc(N2C(=O)C(CC(=O)Nc3ccccc3)N(Cc3ccc(OC)c(OC)c3)C2=O)cc1 (configuration not stated),8.78% (inactive)
10,Cc1ccc(CNC(=O)c2cc(-c3ccccc3C)nn2CC2CC(c3cccnc3)=NO2)cc1 (configuration not stated),-8.82% (inactive)
11,COc1cc(NC(=O)c2cc3c(Cl)nc4ccccc4c3s2)cc(OC)c1OC,-12.9% (inactive)
12,COC(=O)c1ccccc1NC(=O)c1nc(S(=O)(=O)Cc2ccccc2)ncc1Cl,2.89% (inactive)
13,CCS(=O)(=O)c1ncc(Cl)c(C(=O)Nc2ccccc2OC)n1,1.02% (inactive)
14,Cc1cccc(CS(=O)(=O)c2ncc(Cl)c(C(=O)Nc3nnc(C(C)C)s3)n2)c1,-7.95% (inactive)
15,S=c1[nH]nc(COc2cccc3ccccc23)n1Cc1ccccc1,-3.17% (inactive)
16,COC(=O)c1ccc(COC(=O)c2[nH]c(C)c(C(C)=O)c2C)o1,-4.96% (inactive)
17,CCCc1nnc(NC(=O)c2nc(S(=O)(=O)Cc3ccc(C)cc3)ncc2Cl)s1,-3.17% (inactive)
18,CCc1nnc(NC(=O)c2nc(S(=O)(=O)Cc3cccc(C)c3)ncc2Cl)s1,-14.1% (inactive)
19,CN(C)S(=O)(=O)c1cccc(N=c2scc(-c3ccc4c(c3)NC(=O)CO4)n2CC2CCCO2)c1 (configuration not stated),-15.4% (inactive)
20,CC(C)(C)C(=O)Nc1cc(S(=O)(=O)N2CCCCC2)ccc1N1CCCCC1,0.395% (inactive)
21,Cc1ccc(-c2nc3ncccc3o2)cc1NC(=O)c1sc2ccccc2c1Cl,-3.4% (inactive)
22,Cc1ccc2cc(CN(CC3CCCO3)C(=O)NC3CCCCC3)c(=O)[nH]c2c1C (configuration not stated),0.111% (inactive)
23,Cc1ccc(C(=O)N2CCN(C)CC2)cc1S(=O)(=O)N1CCCCCC1,8.18% (inactive)
